Results on five compounds are retold here after PubChem BioAssay AID588358 (NMMLSC, 2011).

Screen size: about 310,000 compounds; about 1,500 (0.48%) were called active. The entries come from a sample that favours actives as a whole. A number with no mark means an inactive call.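 Rule for the calls: active = binding more than 3 SD below its plate's average and above zero; inconclusive = below that plate limit but binding exactly zero; inactive = the rest.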

The target in the experiment is Desmoglein-3 (Homo sapiens) (UniProt P32926). As to the kind of experiment: inhibitors of pemphigus antibody binding to DSG3, primary screen, biochemical, bead-based, flow cytometry, scFv-GFP (AID 588358).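 Note: hits lower antibody fragment binding to DSG3.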 The settings on record: DSG3-coupled beads, scFv-anti-DSG3-GFP binding, at 10 µM, stronger effect = lower value.
Chain of Desmoglein-3 (Homo sapiens) (P32926 whole entry, looked up, the tested form may be a part): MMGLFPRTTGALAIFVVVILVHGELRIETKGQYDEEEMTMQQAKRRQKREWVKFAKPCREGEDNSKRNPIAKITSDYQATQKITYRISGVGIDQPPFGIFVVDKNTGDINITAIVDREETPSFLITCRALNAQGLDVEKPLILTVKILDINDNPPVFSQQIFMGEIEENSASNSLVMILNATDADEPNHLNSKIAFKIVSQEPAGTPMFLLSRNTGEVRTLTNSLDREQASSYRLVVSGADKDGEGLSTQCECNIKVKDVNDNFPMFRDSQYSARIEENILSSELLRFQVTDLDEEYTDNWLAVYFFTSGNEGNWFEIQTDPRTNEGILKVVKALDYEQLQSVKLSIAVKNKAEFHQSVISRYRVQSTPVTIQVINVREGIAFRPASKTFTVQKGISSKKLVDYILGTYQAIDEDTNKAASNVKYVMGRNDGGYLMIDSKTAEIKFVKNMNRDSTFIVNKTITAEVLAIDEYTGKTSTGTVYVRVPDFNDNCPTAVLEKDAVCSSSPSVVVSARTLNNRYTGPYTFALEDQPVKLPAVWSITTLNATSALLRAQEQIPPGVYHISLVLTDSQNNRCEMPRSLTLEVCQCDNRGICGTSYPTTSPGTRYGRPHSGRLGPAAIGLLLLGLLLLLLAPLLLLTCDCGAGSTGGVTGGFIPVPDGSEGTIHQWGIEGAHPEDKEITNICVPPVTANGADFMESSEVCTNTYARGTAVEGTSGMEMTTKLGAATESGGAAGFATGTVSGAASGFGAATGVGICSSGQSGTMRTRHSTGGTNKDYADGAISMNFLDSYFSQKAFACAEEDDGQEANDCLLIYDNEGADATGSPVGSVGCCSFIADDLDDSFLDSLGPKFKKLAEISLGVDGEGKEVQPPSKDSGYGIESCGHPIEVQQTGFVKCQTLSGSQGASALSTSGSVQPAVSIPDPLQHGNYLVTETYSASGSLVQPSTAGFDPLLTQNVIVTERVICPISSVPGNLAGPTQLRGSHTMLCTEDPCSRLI
In the case of `c1ccc(CCNC2CCCCCC2)cc1`, the binding (percent of control) was 68.9% (active).

For `c1cc2c(cc1CCNC1CCCCCC1)OCO2`, the binding (percent of control) was 97.2%.

Take `CN1CCC[C@@H]1CCO[C@](C)(c1ccccc1)c1ccc(Cl)cc1`: the binding (percent of control) is 102%.

In the case of `Cc1ncoc1C(=O)NCC1=C(c2cccc3ccccc23)C[C@@H]2CC[C@H]1N2Cc1ccco1`, the binding (percent of control) was 108%.

For the compound `OC(CNC1CCCCC1)c1ccccc1` (stereo not given), the binding (percent of control) is 107%.
